What follows are sequences tested on PPARg DBDmut IVT, anti-PPARg (DBD mutation: PPARg1 K132A/R137A, NR concentration 270 nM) (assay: PBM binding z-score (relative to random genomic background probes); higher = stronger binding; sequences stand for … in GC…GCGATTGACAGCGTAGAATGAAGG).
Summary of the method: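 Binding z-scores take random background probes as their reference. They come from custom Agilent 4×180K protein-binding microarrays incubated 1 h with ligand-free nuclear receptor dimers, with antibodies against each partner (one per run) detecting binding. Scanned fluorescence was regression-normalized.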

Sequence | PBM binding z-score
GCTGCTAGGTCAGGTTGGTCAGCCAACGGGTACG | -1.25
CATACAGGGTCAGCTAGGACAGAGTAGGGACGGC | 0.0196
GCATATAGGTAATACAAGGTGCAAGTCCGATTGT | 0.109
TCTATTAGTTGAATGGCAACCGACGAGTCCGTTT | 0.888
CAAACTTGGTCACGAAAGGTCAAAGTCGAATGAC | 0.593
GCTTGTAGATCAAGGTTAAGACAGACTAAGCTAA | -0.149
CCGAGCAGGCCAGGGTCACTCAAGCATTTCGCTT | -1.55
ACTAGCAGGCCAAGGGTCACACAAGATTAGTCCG | -0.266
TTACCACGGTGAAAGGTCGTTGATGCACGCCTTG | 0.773
GCTAGCAGGCCATTTGTGTCACTCAATGACGGGC | -0.917
ATCTCTAGGTTAGACTCAGTTCAGTGAAGAACGC | 1.36
CGAACTAGGTCAGAACAGGACAGGGAAGGATGAT | 3.12
CGTCAAAGTTCAACTAAGGTATCGTAAAGCACGC | 0.78
TGATATAGGTAAATGCTAGGTGAAAGTCCGATCT | 0.956
CGTCACAGTTCAAGGTAACGTAACAGAAAGCAGC | 0.734
CCTACTGGGCCATCAGGTCCTTGATATCAACGTT | -0.684
TCTTGTAGATCAATAGGAGGTTAAGAAAGATCGA | 0.624
CCGACTGGGGAATAAGGTTACCATAAGCCAGCCC | -0.915
CCAGACAGGTGAGAAGGTTACTCAGCCTCGATTA | -0.801
GGAACGAGGGCAGGTTGATAGCAGAGTTTGATGG | -0.47
ATCGAAAGGTGGAGGTGAGTATAGAGAAAGGGAA | -0.168
GATACAGGGTCAGCTAGAGACCAGAGTATGGAAA | -0.539

— the supplement of paper PMC6555819
